# Measured values from the supplement of paper PMC10646978.
# ± gives the standard deviation.
# Key:
# Conditions in all cases: modulator concentration 10 µM
# [1] = system: RAW-Dual (murine macrophage reporter line); assay: NF-kB reporter (SEAP) activity fold change vs agonist alone; higher = enhanced NF-kB activity
# How it was run: (§1)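 Compound reached 10 μM final in each well by pin transfer, onto RAW-Dual murine macrophage reporter cells seeded at 50 000 per well in 384-well plates. After 1 hour at 37 °C, the cells were stimulated overnight with a PRR agonist. SEAP in the supernatant was read with QUANTI-Blue at 620 nm absorbance for NF-κB, and Lucia luciferase was read with QUANTI-Luc luminescence for IRF. Each signal was turned into fold change against the mean agonist-only control on the same plate, and two replicate plates were averaged with propagated errors.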
# [2] = system: RAW-Dual (murine macrophage reporter line); assay: IRF reporter (Lucia luciferase) activity fold change vs agonist alone; higher = enhanced IRF activity
# How it was run: as §1
# [3] = system: RAW-Dual (murine macrophage reporter line); assay: viability score (confluency relative to resting cells, overnight) (fraction); higher = more viable, active = viable (0.7 or more)
# How it was run: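 Overnight exposure to 10 μM final compound was carried out on RAW-Dual macrophages in 384-well plates. IncuCyte software generated two confluency masks over all wells imaged with IncuCyte. The viability score gives confluency in relation to resting cells. A compound met the cutoff if each mask exceeded 70% of resting cells.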
# [4] = agonist: CpG ODN 1826 0.5 ug/mL
Compound,"NF-kB reporter [1, 4]",NF-kB reporter ([1]; agonist: LPS 0.1 ug/mL),NF-kB reporter ([1]; agonist: MPLA […]),IRF reporter ([2]; agonist: 3'3'-cGAMP 10 ug/mL),IRF reporter ([2]; agonist: LPS 0.1 ug/mL),IRF reporter ([2]; agonist: MPLA […]),viability score [3]
C=CCc1ccccc1OCC(O)CNC(C)C.Cl (stereo not drawn),1 ± 0.24,0.957 ± 0.14,1.06 ± 0.072,0.809 ± 0.029,1.16 ± 0.24,1.07 ± 0.14,0.978 (active)
Cc1cccc(C)c1OCC(C)N.Cl (stereo not drawn),1.17 ± 0.25,1.25 ± 0.23,0.953 ± 0.058,0.89 ± 0.061,1.33 ± 0.29,1.04 ± 0.13,0.968 (active)
OC1(c2ccc(Cl)c(C(F)(F)F)c2)CCN(CCCC(c2ccc(F)cc2)c2ccc(F)cc2)CC1,0.101 ± 0.0057,0.173 ± 0.12,0.103 ± 0.0063,0.0719 ± 0.0038,0.145 ± 0.11,0.0408 ± 0.004,0.0235 (inactive)
COc1ccc(CC(N)C(=O)NC2C(CO)OC(n3cnc4c(N(C)C)ncnc43)C2O)cc1.Cl.Cl (stereo not drawn),0.817 ± 0.068,0.514 ± 0.044,0.936 ± 0.094,0.699 ± 0.022,1.03 ± 0.13,1.3 ± 0.21,0.817 (active)
COc1ccc2c3c([nH]c2c1)C(=O)CCC3,1.43 ± 0.11,0.785 ± 0.066,1.12 ± 0.11,0.732 ± 0.067,0.561 ± 0.12,0.464 ± 0.11,0.843 (active)
O=C(CSc1ccc2nc(-c3ccccc3)cn2n1)Nc1ccc(Br)cc1,0.931 ± 0.2,0.957 ± 0.077,0.995 ± 0.15,0.624 ± 0.017,1.21 ± 0.25,1.31 ± 0.23,0.988 (active)
CC1(C)Cc2c(sc3nc(SCC(N)=O)n(CCc4ccccc4)c(=O)c23)CO1,0.815 ± 0.07,0.814 ± 0.054,0.927 ± 0.1,1.02 ± 0.054,1.24 ± 0.084,1.3 ± 0.11,1.01 (active)
Cc1cc(C)c(NC(=O)C2C3CCC4C(CCC32)C4(Cl)Cl)c(C)c1 (stereo not drawn),1.01 ± 0.11,1.03 ± 0.079,1.02 ± 0.062,1.03 ± 0.027,1.61 ± 0.14,1.1 ± 0.11,1.01 (active)
ON=C1ON=C(c2ccccc2)C1=NO,0.867 ± 0.067,0.775 ± 0.038,0.875 ± 0.078,0.176 ± 0.0086,1.29 ± 0.078,1.42 ± 0.13,0.998 (active)
CCC(Oc1ccccc1)C(=O)Nc1cc([N+](=O)[O-])ccc1C (stereo not drawn),0.91 ± 0.059,0.865 ± 0.073,0.987 ± 0.036,0.902 ± 0.042,0.997 ± 0.11,0.973 ± 0.14,1 (active)
CSC1CCN(C(=O)Nc2ccc(C)c(C)c2)C1 (stereo not drawn),1.03 ± 0.38,0.953 ± 0.11,0.985 ± 0.063,0.906 ± 0.038,0.954 ± 0.17,1.09 ± 0.11,0.999 (active)
COc1ccc(C)cc1NC(=O)CN(c1cccc(Br)c1)S(=O)(=O)c1ccccc1,0.904 ± 0.077,0.97 ± 0.053,0.915 ± 0.062,0.94 ± 0.023,1.11 ± 0.092,0.809 ± 0.18,1.02 (active)
CC(C)c1cc(-c2n[nH]c(=O)n2-c2ccc3c(ccn3C)c2)c(O)cc1O,0.0963 ± 0.0078,0.155 ± 0.012,0.681 ± 0.062,1.08 ± 0.059,1.22 ± 0.09,1.41 ± 0.12,0.542 (inactive)
CCOC(=O)C1=C(C)NC(=S)NC1c1ccccc1OCc1ccccc1 (stereo not drawn),0.862 ± 0.069,1.05 ± 0.063,0.965 ± 0.058,0.679 ± 0.09,1.25 ± 0.22,1.03 ± 0.087,1.01 (active)
